# Experimental data published in PubChem BioAssay AID1362 (SRMLSC, 2008).
# Hit rate of the full screen: of about 190,000 compounds, about 4,000 (2.1%) were called active. No stated cut-off is given here; in the data, active means inhibition above about 58%; inactive means the rest, inconclusive results apart; tested in S. cerevisiae. This excerpt belongs to a sample that is enriched for actives.
# Experiment: growth inhibition of WT strain, primary screen, mitochondrial fusion inhibitor project, WT and mutant strains, chemical genetic (AID 1362)
# Details: mitochondrial fusion phenotypic screen, at 10 µM
# [1] = WT strain, growth inhibition, stronger effect = higher value
SMILES,inhibition [1],inhibition (mutant strain inhibition) [%]
COC(=O)Cc1ccc(NC(=S)NCc2ccco2)cc1,6.76% (inactive),3.2
Clc1ccc(-c2ncc3ccccn23)c(Cl)c1,24.3% (inactive),2.24
O=C(N/N=C/c1cc2c(cc1Br)OCO2)C1COc2ccccc2O1 (centres undefined),29.9% (inactive),30
NC(=O)C[n+]1cccc(C(N)=O)c1,-12.7% (inactive),-23.1
CCC(=O)N(Cc1cc2ccccc2[nH]c1=O)c1ccc(OC)cc1,-16% (inactive),1.27
Cc1[nH]n(-c2cccc(Cl)c2)c(=O)c1-c1ccc(Cl)cc1,81.8% (active),74.9
O=C(CCN1c2ccccc2Sc2ccccc21)Nc1ccccc1,69.8% (active),43.4
Cc1nc2ccccc2cc1C(=O)N/N=C/c1ccc([N+](=O)[O-])cc1,65.1% (active),20.7
Cc1noc(C)c1COc1ccc2ccc(=O)oc2c1,7.56% (inactive),-14.3
Cc1ccnc(NC(=O)CCC(=O)N(CC(=O)NCc2ccccc2)Cc2ccco2)c1,-6.89% (inactive),16.9
N=C(N)SCc1cccc2ccccc12,41% (inactive),10.9
OCCC#Cc1ccc(CN2CCN(Cc3ccsc3)C(CCO)C2)cc1 (centres undefined),2.66% (inactive),-0.56
Cc1cc(Nc2ccccc2)n(C(=O)c2ccc(N)cc2)n1,-10.2% (inactive),32.9
O=[N+]([O-])c1ccc2[nH]c3c(c2c1)CCCC3O (centres undefined),-3.98% (inactive),12
COCCNc1nc(-n2nc(C)cc2C)nc2sc3c(c12)CCCC3,18.8% (inactive),0
COc1cc(NC(=O)CN(C)S(=O)(=O)c2ccc3nc(C)sc3c2)cc(OC)c1,5.19% (inactive),4.68
CCOC(=O)c1c(C2CC2)csc1NC(=O)CSCc1c(C)noc1C,-0.08% (inactive),6.46
CCCCn1c(=S)[nH]c2ccccc2c1=O,4.59% (inactive),8.61
O=C(NC1CC1)C1CCCN(C(=O)NC2CCCCC2)C1 (centres undefined),-6.93% (inactive),-6.42
C=CCNC(=O)COC(=O)CNC(=O)c1cc(Cl)cc([N+](=O)[O-])c1,-6.93% (inactive),10.8
CCSC1=NCCN1C(=O)c1ccc(S(=O)(=O)N(CC)CC)cc1,1.64% (inactive),-5.04

SMILES,inhibition [1],inhibition (mutant strain inhibition) [%]
COc1ccc(CN2CN(C3CCCC3)CSC2=S)cc1,-12.1% (inactive),-26.6
CC(Sc1nc2ccccc2c(=O)n1Cc1ccco1)C(=O)c1ccccc1 (centres undefined),69.4% (active),31.3
COc1cc(S(=O)(=O)N2CCOCC2)ccc1NC(=O)COc1ccc(N(C)S(=O)(=O)c2ccc(C)cc2)cc1,3.51% (inactive),-4.35
Cc1ccc(C(=O)N2CCN(S(=O)(=O)N3CCOCC3)CC2)cc1,8.87% (inactive),9.09
CCC(C(=O)OCC(=O)Nc1ccc(C(=O)Nc2ccc(OC)cc2)cc1)c1ccccc1 (centres undefined),12.9% (inactive),-13.4
S=C(NCc1ccco1)Nc1ccc2c(c1)OCCO2,-2.47% (inactive),9.66
O=C(NCc1ccc(Cl)cc1)NCc1ccc(Cl)cc1,4.16% (inactive),4.87
CCC(=O)c1ccc(OCC(O)CN2CCN(c3cccc(C(F)(F)F)c3)CC2)cc1 (centres undefined),10.7% (inactive),17.1
CC(C)c1ccc(Nc2nnc(SCC(=O)c3nnc(-c4ccccc4)o3)s2)cc1,70.5% (active),55.7
NC(=O)c1ccc(NC(=O)COC(=O)C(Cc2ccccc2)NC(=O)c2ccccc2)cc1 (centres undefined),-21.4% (inactive),-11.6
O=C(CCc1ccccc1)NCc1cccnc1,-0.16% (inactive),17.5
COc1ccc(NC(=O)COC(=O)CNC(=O)C2CCCCC2)cc1,-11.9% (inactive),12.1
Oc1ccc(N2CCN(C(=S)NCc3ccccc3)CC2)cc1,-2.43% (inactive),0.26
CN(C)S(=O)(=O)c1cccc(C(=O)Nc2cccnc2)c1,-9.84% (inactive),2.94
COCCN(CCOC)S(=O)(=O)c1ccc(/C(O)=C(\C#N)c2nc3ccccc3[nH]2)cc1,-0.78% (inactive),-1.8
COc1ccc2c(c1)CCc1c(C(=O)N3CCc4ccccc4C3)noc1-2,73.9% (active),68
CN(C)S(=O)(=O)N1CCN(c2ccc([N+](=O)[O-])cc2)CC1,-1.29% (inactive),-1.53
CCOC(=O)Cc1csc(NC(=O)CSc2ccc(Br)cc2)n1,31.2% (inactive),25.6
CCOc1ccc(C2c3[nH]c4ccccc4c3CCN2Cc2cn(CC)nc2C)cc1 (centres undefined),36% (inactive),39.9
CN(CCC#N)c1ncnc2scc(-c3ccccc3)c12,23.5% (inactive),28.2
Cc1ccc(Nc2cc(C)nc3c(C)ccc([N+](=O)[O-])c23)cc1,64.8% (active),56.9

SMILES,inhibition [1],inhibition (mutant strain inhibition) [%]
O=C(CN1CCCCCC1)NCCN1C(=O)S/C(=C\c2ccccc2Cl)C1=O,2.91% (inactive),-4.16
CN(C)C=NC(=O)c1cccn1-c1ncc(C(F)(F)F)cc1Cl,17.4% (inactive),-2.64
COc1ccccc1CCNC(=O)CSc1nnc2ccc(-c3cccnc3)nn12,-7.72% (inactive),2.87
CCc1nc(C)ccc1OCC(=O)N(CC)CC,-20.5% (inactive),-10.4
CC(C)N(Cc1ccccc1)C(=O)COC(=O)c1cnccn1,-8.68% (inactive),-4.78
O=[N+]([O-])c1ccccc1N/N=C1\CCc2ccccc21,-0.84% (inactive),3.81
COc1cc(NC(=S)NCCSc2ccc(C)cc2)cc(OC)c1,71.4% (active),51.4
COc1ccccc1N1N=C(c2cccs2)CC1c1ccccc1 (centres undefined),52.7% (inactive),33.7
Cc1cc(C)cc(NC(=S)NCCc2c[nH]c3ccccc23)c1,70.2% (active),27.3
COc1ccc(N(C(=O)c2cccnc2)S(=O)(=O)c2ccc3c(c2)n(C)c(=O)n3C)cc1,-46.4% (inactive),-32.1
CCC(C)c1ccc(NC(=S)NCc2ccccn2)cc1 (centres undefined),71% (active),62.6
Cc1cc(C)c2[nH]c(=O)c(CN(Cc3ccccc3)C(=S)NCCCN(C)C)cc2c1,-2.4% (inactive),16.4
COc1ccc(NC(=S)Nc2ccc(S(N)(=O)=O)cc2)c(C)c1,13.8% (inactive),6.64
Cc1nn(CC(=O)NCc2ccccn2)c(C)c1[N+](=O)[O-],-4.5% (inactive),4.36
c1ccc(CN2CCC(N=C3NN=C(c4ccc5c(c4)OCCO5)CS3)CC2)cc1,10.8% (inactive),33
Cc1ccc(C2CCN(C(=S)Nc3cccc(Cl)c3)C2)cc1 (centres undefined),74.3% (active),55
CCN1CCN(CCNC(=O)c2ccc(/C=C3/Sc4ccccc4N(Cc4cccc(C)c4)C3=O)cc2)CC1,83.7% (active),59.2
CCOc1cc(N2CCOCC2)c(OCC)cc1NC(=O)C1=NN(c2cccc(C)c2)C(=O)CC1,-2.98% (inactive),16.4
CCOc1ccc(NC(=O)CCC(=O)N/N=C/c2ccc([N+](=O)[O-])s2)cc1,60.3% (active),17.2
O=C1CN(C(=O)COC(=O)c2cnc(Cl)c(Cl)c2)c2ccccc2N1,-3.97% (inactive),-29.4
Cc1cc(C)cc(OCC(=O)NCc2cc(C)nc3ccccc23)c1,-2.23% (inactive),3.06

SMILES,inhibition [1],inhibition (mutant strain inhibition) [%]
Cc1ccc(OCC(=O)N/N=C/c2ccncc2)cc1,-0.91% (inactive),-0.34
COc1ccc(N2CCN(c3ccc([N+](=O)[O-])nc3)CC2)cc1,15.8% (inactive),8.11
COc1ccc(N2CCN(C(=O)COc3ccc4c(C)cc(=O)oc4c3)CC2)cc1,-1.11% (inactive),-11.1
NS(=O)(=O)c1ccc(NC(=O)COC(=O)c2c3c(nc4ccccc24)/C(=C\c2ccc4c(c2)OCO4)CCC3)cc1,17.8% (inactive),-3.76
CCCCc1nc(NCc2ccccc2)c(C#N)c2c1CCCC2,-9.79% (inactive),2.15
Clc1cccc(N=C2NN=C(c3ccc4c(c3)OCCO4)CS2)c1,67.3% (active),17
Cc1c(NC(=S)NCc2ccc(F)cc2)cccc1[N+](=O)[O-],5.62% (inactive),3.03
Cc1nc(N2CCC(C)CC2)c2c(C)c(C(=O)Nc3cc(F)ccc3C)sc2n1,64% (active),-25.2
O=C(COc1ccc(-c2ccccc2)cc1)NN=C1CCCC1,2.21% (inactive),-3.38
Cn1nnnc1SCC(=O)NNC(=O)c1ccc(Br)cc1,-19.9% (inactive),0.05
Cc1cccc(NC(=S)Nc2ccc(Br)cc2)c1,-2.23% (inactive),-3.76
O=C(Nc1nnc(C2COc3ccccc3O2)o1)c1ccc(F)cc1 (centres undefined),62.7% (active),52.9
CN(C)c1ccc(C=NCCc2ccc(S(N)(=O)=O)cc2)cc1,-3.5% (inactive),-12.7
CCCn1nc(C(=O)N2CCCc3ccccc32)c2ccccc2c1=O,9.04% (inactive),8.88
CCCN(C(=O)CSc1nnnn1C)c1c(N)n(Cc2ccccc2)c(=O)[nH]c1=O,-4.08% (inactive),-15.2
COCCN(C(=S)Nc1ccccc1OC)C1CCN(C(C)C)CC1,-3.78% (inactive),-1.71
Cc1[nH]n(-c2cccc(Cl)c2)c(=O)c1/C=N/n1c(C)nc2ccccc2c1=O,-0.49% (inactive),-9.97
COc1cc(/C=N/O)cc(Br)c1OS(=O)(=O)c1ccc(C)cc1,71.3% (active),30.6
COc1ccc(/C=N/NC(=O)CNC(=O)c2ccc(S(=O)(=O)N3CCCC3)cc2)c(OC)c1,7.02% (inactive),8.18
